For one test, the system named is TAB165. The test is described as follows: qHTS profiling for inhibitors of Plasmodium falciparum proliferation (AID 504749). Further: potency means the concentration at half of the fitted maximal effect. Conditions: P. falciparum in erythrocytes, SYBR Green DNA, 72 h; series mostly up to 28.7 µM. The gist of the method: (§1)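 SYBR Green fluorescence (ex 485 nm, em 535 nm) reports parasite DNA after 72 h compound exposure of infected red cells at 0.3% parasitemia, 2.5% hematocrit; signal normalized to 0.29 uM artemisinin and vehicle wells.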

Another test has as its system W2. The test is described as above. Particulars: P. falciparum in erythrocytes, SYBR Green DNA, 72 h; series mostly up to 28.7 µM. Summed up: as §1
For test [1], the system named is CRL-7250. Kind of test: Cytotoxic Profiling of Annotated Libraries Using Quantitative High-Throughput Screening (AID 1296008). Further: potency means the concentration at half of the fitted maximal effect. On max response: on the % scale 0 is the no-effect control and ±100 the full control effect. Conditions: Five cell lines viability, CellTiter-Glo ATP luminescence, 48-72 h; max response: active compounds read low. Summed up: (§2)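 Cells exposed to compounds for 48 or 72 hr at 37 degrees Celsius. Viability read as ATP-coupled luminescence with CellTiter-Glo after 10 min at room temperature.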
(In general: ATP-based viability assays read luminescence as a measure of living cells.)

The next test has as its system HEK293. Described as above. Conditions: Five cell lines viability, CellTiter-Glo ATP luminescence, 48-72 h; max response: active compounds read low. The gist of the method: as §2
In test [2] the test system is HaCat. The description is as above. Conditions: Five cell lines viability, CellTiter-Glo ATP luminescence, 48-72 h; max response: active compounds read low. Summed up:
as §2

In the next test the test system is KB-3-1. The test is described as above. Particulars: Five cell lines viability, CellTiter-Glo ATP luminescence, 48-72 h; max response: active compounds read low. The gist of the method: as §2
A further test has as its system NIH3T3. The description is as above. Conditions: Five cell lines viability, CellTiter-Glo ATP luminescence, 48-72 h; max response: active compounds read low. The gist of the method: as §2
Test [3] deals with HACAT. The test is described as follows: qHTS assay to identify novel small-molecules to repurpose for Merkel cell carcinoma treatment (AID 1296009). Conditions: MCC and control cell lines, CellTiter-Glo viability, 72 h; at 44.8 µM (top of the series) unless noted. Summed up: (§3)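 CellTiter-Glo luminescence after 72 hr compound exposure at 37 degree celsius gave cell viability. Libraries NPC and MIPE were run as 8- and 11-point dose responses; RLUs normalized to DMSO (negative) and no-cell (cytotoxicity) controls.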
Background: qHTS replaces the single test concentration by a dilution series.

The next test relates to HEK293T. The test is described as above. Particulars: MCC and control cell lines, CellTiter-Glo viability, 72 h; at 44.8 µM (top of the series) unless noted. The gist of the method: as §3
Test [4] relates to CRL-7250. Described as above. Conditions: MCC and control cell lines, CellTiter-Glo viability, 72 h; at 44.8 µM (top of the series) unless noted. The gist of the method: as §3

Values joined by “and” are separate entries in the source; they are usually repeats but may differ in a detail not shown here. Equal entries are not always repeated. Inconclusive results are not listed. Where a structure was tested more than once in an assay, its records may differ in their call. Unmarked numbers belong to inactive results. Active and inactive are the calls of the source. The call rests on the fitted dose curve; in most records, active means well fitted inhibition curve with a large enough effect; inconclusive means small, poorly fitted or top-dose-only effect; inactive means flat fitted curve, though single readings scatter.

Data on 22 compounds can be found in PubChem BioAssay (NCATS).
Further: nearly all actives have a fitted effect of over 60% in size.

As for `Cc1ccc(Cl)c(O)c1`, the Potency entry with TAB165 and in the test with W2 was “inactive” in each case. The max response in the test on CRL-7250 [1] is 3.13%; in the test on HEK293, -16.6%; in the test with HaCat [2], -3.88%; in the test on KB-3-1 it was -1.89%. The compound was called inactive in the test with NIH3T3.

For the compound `CC[C@H]1C=CC=CC[C@@H](C)[C@H](O)[C@@](C)(O)C(=O)[C@@H](C)[C@H](O)[C@@H](C)C(=O)[C@@H](C)[C@H](O)[C@@H](C)C=CC(=O)O[C@@H]2[C@@H](C)[C@H](CC1)O[C@]1(CC[C@H](C)[C@H](C[C@@H](C)O)O1)[C@H]2C`, the Potency in the test with CRL-7250 [1] was 18.7 µM (active); with HEK293, 0.332 µM (active); in the test with KB-3-1 it was 0.372 µM (active); with NIH3T3, 16.6 µM (active).

Regarding `C#C[C@]1(O)C=C[C@@H]2[C@@H]3CCC4=CC(=O)CC[C@@H]4[C@H]3CC[C@@]21CC`, the max response is -4.4% in the test with CRL-7250 [1], -3.75% with HEK293 and -5.86% in the test with NIH3T3. The call in the test on HaCat [2] and with HACAT [3] was inactive.

As to `CN[C@@H](C)[C@H](O)c1ccccc1`, the max response in the test with CRL-7250 [1] is -24.6%; in the test with HaCat [2], 1.69%; in the test with KB-3-1 it was -0.943%; with NIH3T3 it was -5.73%. The outcome with HEK293 and with HEK293T was inactive.

For `O=[N+]([O-])/N=C1\NCCN1Cc1ccc(Cl)nc1`, the max response is -0.312% with CRL-7250 [1]; -1.41% in the test with HaCat [2]; 6.99% and -6.61% in the test on KB-3-1; -2.1% in the test with NIH3T3. The compound was called inactive with HEK293 and in the test on HEK293T.

For the compound `COC(C)(C)CCCC(C)C/C=C/C(C)=C/C(=O)OC(C)C` (stereo not given), in the test with W2, the Potency is 10.7 µM (active). The max response in the test with CRL-7250 [1] was 1.51%; in the test with HEK293, 3.25%; in the test with KB-3-1, 3.28%. Besides, the outcome in the test on HaCat [2], in the test with NIH3T3 and with HACAT [3] was inactive.

On to `CCNC(=O)C[C@@H]1N=C(c2ccc(Cl)cc2)c2cc(OC)ccc2-n2c(C)nnc21`, for which the Potency in the test on CRL-7250 [1] was 1.32 µM (active) and 1.3 µM (active); with HEK293, 5.17 µM (active); with NIH3T3 it was 1.84 µM (active). For the same compound, the max response in the test on HaCat [2] is -10.8%.

As for `COc1ccc2c(c[n+](C)c3c4cc5c(cc4ccc23)OCO5)c1OC`, the Potency in the test with CRL-7250 [1] was 16.6 µM (active); in the test on HEK293 it was 2.96 µM (active); in the test with KB-3-1 it was 26.4 µM (active).

Regarding `O=[N+]([O-])c1ncc[nH]1`, the max response was -4.09% with CRL-7250 [1], -7.79% in the test on HEK293, -7.46% in the test on HaCat [2] and -0.757% in the test on NIH3T3.

With `COc1ccc(N(C(=O)Oc2c(C)cccc2C)c2ccnc(Nc3ccc(N4CCN(C)CC4)cc3)n2)c(OC)c1`, the max response with CRL-7250 [1] is -8.13% and -61.8%; in the test with HEK293 it was 1.61% and -25.7%; in the test with KB-3-1, -15.9%. For the same compound, the Potency is 16.4 µM (active) in the test with KB-3-1 and 18.7 µM (active) with NIH3T3.

Consider `Cc1c(C(=O)Nc2cccc(C(F)(F)F)c2)cc(-c2ccccc2)n1CCCN1CCOCC1`, for which the max response in the test with CRL-7250 [1] was -26% and -3.59%; in the test with KB-3-1, -13.2%; with NIH3T3, -26.5% and -21.7%. In addition, in the test on HEK293, the Potency was 14.8 µM (active) and 14.6 µM (active).

With `C=C[C@@H]1CN2CCC1C[C@@H]2[C@@H](O)c1ccnc2ccccc12` (stereo not given in full), the max response in the test with CRL-7250 [1] was -5.2%; in the test with HaCat [2], -17.4%; in the test with NIH3T3, -16.7%. Further, in the test on HEK293, the Potency was 18.7 µM (active).

Take `CC(C)(C)NC[C@H](O)c1ccc(O)cc1Cl`: the max response in the test with CRL-7250 [1] was -2.25%; in the test with HEK293 it was -9.08%; in the test on KB-3-1 it was 9.37%; in the test on NIH3T3, -4.5%.

As to `CS(=O)(=O)c1ccc(C(=O)C2C(=O)CCCC2=O)c([N+](=O)[O-])c1`, the max response is -5.31% in the test with CRL-7250 [1], -9.25% in the test with HEK293, -20.3% in the test with KB-3-1 and 4.33% in the test with NIH3T3.

Take `CC(C)(C)c1cc(C=C(C#N)C#N)cc(Br)c1O`: the result in the test with CRL-7250 [1], in the test on NIH3T3 and in the test on CRL-7250 [4] was inactive. The max response is -8.76% in the test with HEK293 and 3.48% in the test on HaCat [2].

As for `O=C(Nc1ccncc1)C(=O)c1cn(Cc2ccc(Cl)cc2)c2ccccc12`, the Potency is 0.296 µM (active) in the test with CRL-7250 [1], 0.0372 µM (active) with HEK293, 0.0469 µM (active) with KB-3-1 and 0.0526 µM (active) in the test on NIH3T3.

For the compound `CC(=Cc1csc(C)n1)[C@@H]1C[C@H]2O[C@@H]2CCC[C@H](C)[C@@H](O)[C@@H](C)C(=O)C(C)(C)[C@@H](O)CC(=O)O1`, the values for the max response with HEK293, in the test with HaCat [2] and with NIH3T3 were -79%, -20.3% and -77%, respectively. Besides, the Potency in the test with KB-3-1 is 0.0004 µM (active).

As for `CC(O)=C(C#N)C(=O)Nc1cc(Br)ccc1Br`, the max response was 1.28% with CRL-7250 [1], -1.81% with HEK293 and -15.7% with NIH3T3. Further, in the test on KB-3-1, the outcome was inactive.

For the compound `Nc1ccc(Cl)cc1N`, the results for the max response in the test on CRL-7250 [1], with HaCat [2] and in the test on KB-3-1 were -5.38%, -38.9% and -2.75%, respectively.

For the compound `CCO/N=C(\CC)C1=C(O)CC(c2c(C)cc(C)cc2C)CC1=O` (stereo not given), the Potency with HEK293 was 24.3 µM (active). The max response with HaCat [2] was -8.94%; in the test on KB-3-1 it was -11.8%; in the test with NIH3T3 it was -12.4%.

Regarding `COCCOCCO`, the max response was -4.64% in the test on CRL-7250 [1], -2.65% with HEK293, -8.22% in the test with KB-3-1 and 2.23% in the test on NIH3T3.

Regarding `C=C1C[C@H]2[C@H]3CCC(=O)[C@@]3(C)CC[C@@H]2[C@@]2(C)C=CC(=O)C=C12`, the max response in the test on CRL-7250 [1] is -22.6%; with KB-3-1, 8.58%; in the test with NIH3T3, -14.2%. Besides, the result in the test with HaCat [2] and in the test with HACAT [3] was inactive.
